NS1 inh – qHTS Assay for Inhibitors of Influenza NS1 Protein Function; AID 2326, 2010; Potency, µM (top dose mostly 46.1 µM), for inactives: at the highest dose activity, positive = more growth; 270,000 compounds, 0.4% hits; calls by dose curve; note: potency is the fitted concentration of half-maximal effect; actives are rising curves; nearly all actives have a fitted effect of over 50% in size
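S. cerevisiae expressing influenza A NS1, grown in glucose, washed, then diluted 1:100 into pH 6.0 -URA galactose medium with 23 nl compound. Growth recovery read as OD600; NS1-free strain serves as control.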
LmPK inh – qHTS Assay for Inhibitors of Leishmania Mexicana Pyruvate Kinase (LmPK). purified LmPK, Kinase-Glo ATP luminescence, 1 h. Potency, µM (titrated, usually from 57.5 µM), inactives show top-dose activity change, negative = inhibition, usual class: inhibitors. 290,000 compounds, 0.37% hits; note: potency is the fitted concentration of half-maximal effect; % is set by controls: 0 for no effect and ±100 for the full control effect
Target sequence (Q27686 whole entry, looked up): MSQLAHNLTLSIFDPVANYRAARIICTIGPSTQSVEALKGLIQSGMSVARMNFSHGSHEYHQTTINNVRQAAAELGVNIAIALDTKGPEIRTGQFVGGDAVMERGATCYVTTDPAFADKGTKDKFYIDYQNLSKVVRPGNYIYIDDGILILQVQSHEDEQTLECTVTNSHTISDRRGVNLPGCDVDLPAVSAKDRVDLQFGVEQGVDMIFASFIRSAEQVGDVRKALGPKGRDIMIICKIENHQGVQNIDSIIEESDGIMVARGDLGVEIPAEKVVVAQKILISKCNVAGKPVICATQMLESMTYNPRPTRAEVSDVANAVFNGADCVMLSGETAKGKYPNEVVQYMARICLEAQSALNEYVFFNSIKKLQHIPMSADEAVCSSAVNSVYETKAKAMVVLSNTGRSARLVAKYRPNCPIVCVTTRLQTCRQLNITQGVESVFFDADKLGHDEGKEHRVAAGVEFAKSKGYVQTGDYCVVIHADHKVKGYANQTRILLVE
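Screened at intermediate enzyme activity to detect both inhibitors and activators: LmPK at 0.1 nM, with a 0.5 nM enzyme column as activation reference. PEP 0.5 mM, ADP 0.1 mM; ATP detected by luminescence after 1 h.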
Shiga inhibitor – A qHTS for Small Molecule Inhibitors of Shiga Toxin; AID 2315, 2010; inhibition, % at 38.7 µM; 290,000 compounds, 9.2% hits; Vero cells, Shiga toxin protein synthesis inhibition reporter; in the data active = inhibition mostly above about 28%, no sharp cut-off; inactive = mostly below about 43%; note: 0% is about no effect
CHX counter – Cycloheximide Counterscreen for Small Molecule Inhibitors of Shiga Toxin; cell reporter, cycloheximide protein synthesis inhibition counterscreen; max response, %; 300,000 compounds, 12% hits; AID 2314, 2010; in the data active = max response mostly above about 13%, no sharp cut-off; inactive = mostly below about 14%; note: read at 38.3 µM for the half of the compounds with a filed dose; 0% is about no effect
Giardia FBPA inh – qHTS Assay for Inhibitors of Fructose-1,6-bisphosphate Aldolase from Giardia Lamblia; A8B2U2; purified Giardia FBPA; Potency, µM (series often up to 59.6 µM), without a hit: top-dose activity, negative = inhibition, hits mostly inhibitors; 290,000 compounds, 0.71% hits; AID 2451, 2010; note: potency is the fitted concentration of half-maximal effect; % is set by controls: 0 for no effect and ±100 for the full control effect; nearly all actives have a fitted effect of over 55% in size
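Giardia FBPA (40 nM reagent) was preincubated 10 min at RT with compound (up to 57.5 uM final), then substrate plus GAPDH/TPI/NAD/arsenate coupling system with diaphorase/resazurin was added; resorufin fluorescence (525/598 nm) was read after 20 min.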
Active calls of the source: *; [ ] = remark or other dose. Compounds with a hit are over-represented: about 14% of the library has one in this group of screens. Unless noted, calls come from the whole dose curve; as a rule, active = well fitted curve in the direction sought with a large enough effect; inconclusive = small, poorly fitted or top-dose-only effect, or another doubt; inactive = no such curve, though single readings can be large; an effect the other way counts as inactive or inconclusive.

Results for CCN(CC)c1ccc(NC(=S)NCC2CCCO2)cc1 (stereo not given) ?
NS1 inh: -4.3%; LmPK inh: -0.3%; Shiga inhibitor: 101.1*; CHX counter: 27.7*; Giardia FBPA inh: -4.8%

Results for Cc1cc(Cl)ccc1C(=O)C1CCCN(C(=O)c2cnn(C(C)C)c2)C1 (stereo not given) ?
NS1 inh: -3.8%; LmPK inh: 3.3%; Shiga inhibitor: 19.0; CHX counter: 7.8

How did COc1ccc(NC(=S)Nc2ccc(OCc3ccccc3)cc2)cc1OC do in these assays?
NS1 inh: 14.9%; LmPK inh: 3.1%; Shiga inhibitor: 15.8; CHX counter: 14.6; Giardia FBPA inh: 1.2%

Results for COc1ccc(-c2cc(C(=O)N3CCOCC3)no2)cc1 ?
NS1 inh: -12.5%; LmPK inh: -21.1%; Shiga inhibitor: 48.6; CHX counter: 30.3*; Giardia FBPA inh: 2.0%

Results for Nc1nc(-c2ccccc2)cc(-c2ccccc2O)n1 ?
NS1 inh: -38.7%; LmPK inh: -1.5%; Shiga inhibitor: 15.9; CHX counter: 9.2; Giardia FBPA inh: -0.4%

How did COC(=O)CC(=O)c1ccc2c(c1)OCO2 do in these assays?
Shiga inhibitor: 21.8; CHX counter: 14.4; Giardia FBPA inh: 2.0%

Results for Cc1nnc(SCC(=O)Nc2nc3ccccc3s2)n(N)c1=O ?
NS1 inh: 14.6%; LmPK inh: -0.8%; Shiga inhibitor: -2.6; CHX counter: -2.3; Giardia FBPA inh: 0.5%

Results for O=C1C(C=NCc2ccccn2)=C(O)c2ccccc21 ?
NS1 inh: -0.5%; LmPK inh: -9.6%; Shiga inhibitor: 136.3*; CHX counter: 58.8*; Giardia FBPA inh: -23.1%

What do the screens show for `O=C(COc1ccc([N+](=O)[O-])cc1)NC(C(=O)O)C(O)c1cccc([N+](=O)[O-])c1` (stereo not given)?
NS1 inh: 1.6%; LmPK inh: -2.4%; Shiga inhibitor: -14.9; CHX counter: -2.2; Giardia FBPA inh: 4.4%

How did COCCCNC(=O)CCN1N=C(c2ccccc2)CCC1=O do in these assays?
NS1 inh: -2.1%; LmPK inh: -1.5%; Shiga inhibitor: 6.7; CHX counter: -2.1; Giardia FBPA inh: 4.0%

How did COc1ccc(C(=O)Nc2cc3c(oc2=O)CCCC3=O)cc1 do in these assays?
NS1 inh: 0.8%; LmPK inh: -1.9%; Shiga inhibitor: 41.9; CHX counter: 25.4*; Giardia FBPA inh: -9.9%

Results for O=C(Nc1ccc2nsnc2c1)N1CCCCC1 ?
NS1 inh: -6.5%; LmPK inh: 0.6%; Shiga inhibitor: 54.8; CHX counter: 29.5*; Giardia FBPA inh: inconclusive

How did O=C(OCCOc1cccc(Cl)c1)c1ccc2ncsc2c1 do in these assays?
NS1 inh: -35.3%; LmPK inh: 2.5%; Shiga inhibitor: 33.8; CHX counter: 17.1*; Giardia FBPA inh: -2.4%

How did Cc1ccc(NC(=O)CSc2nccn2Cc2ccccc2)cc1C do in these assays?
NS1 inh: -58.8%; LmPK inh: 6.5%; Shiga inhibitor: 99.4; CHX counter: 47.9*; Giardia FBPA inh: -7.8%

Results for COc1ccc(-c2csc(NC(=O)c3ccccc3F)c2C(=O)O)cc1 ?
NS1 inh: -70.0%; LmPK inh: 1.0%; Shiga inhibitor: 59.4*; CHX counter: 35.7*; Giardia FBPA inh: -26.4%

What do the screens show for `Cc1cc(C2=NNC(=NC3CC3)SC2)c(C)n1Cc1ccco1`?
NS1 inh: 5.2%; LmPK inh: -26.0%; Shiga inhibitor: 136.9*; CHX counter: 94.7*; Giardia FBPA inh: -2.8%

What do the screens show for `O=C(CN1CCc2ccccc2C1)c1cccs1`?
NS1 inh: -7.7%; LmPK inh: -7.8%; Shiga inhibitor: 81.6*; CHX counter: 48.7*; Giardia FBPA inh: -26.2%

What do the screens show for `O=C(c1ccc(S(=O)(=O)N2CCOCC2)cc1)N1CCCc2ccccc21`?
NS1 inh: 21.2%; LmPK inh: 1.0%; Shiga inhibitor: 15.1; CHX counter: 22.2*; Giardia FBPA inh: 0.9%

How did Cc1ccc(Cl)cc1Nc1nc(-c2sc(NC(=O)c3ccco3)nc2C)cs1 do in these assays?
NS1 inh: 27.8%; LmPK inh: -4.9%; Shiga inhibitor: -17.9; CHX counter: -3.3; Giardia FBPA inh: 1.8%

Results for O=Cc1ccc(OC(=O)/C=C/c2ccccc2)cc1 ?
NS1 inh: -41.3%; LmPK inh: 0.4%; Shiga inhibitor: 24.7*; CHX counter: 34.5*; Giardia FBPA inh: 10.9%

What do the screens show for `Cn1nc(OC(=O)Nc2ccccc2)cc1C(F)(F)F`?
NS1 inh: -9.4%; LmPK inh: -16.0%; Shiga inhibitor: 37.2*; CHX counter: 27.9*; Giardia FBPA inh: 2.3%

Results for O=C(O)C[n+]1ccccc1 ?
NS1 inh: 8.3%

What do the screens show for `CN(C)c1cccc(NC(=O)c2ccco2)c1`?
NS1 inh: -1.9%; LmPK inh: 1.5%; Shiga inhibitor: 26.0; CHX counter: 17.8; Giardia FBPA inh: -12.6%

Results for CCc1ccc(O)c(-c2cc(C(=O)Nc3cccnc3)[nH]n2)c1 ?
NS1 inh: 2.5%; LmPK inh: 9.7%; Shiga inhibitor: 93.3*; CHX counter: 28.0*; Giardia FBPA inh: -3.7%

What do the screens show for `COc1ccc(OC)c(NC(=O)C2CCN(c3ncccn3)CC2)c1`?
NS1 inh: -8.5%; LmPK inh: 4.6%; Shiga inhibitor: -11.6; CHX counter: -2.4; Giardia FBPA inh: 0.6%

What do the screens show for `C#CC(C)OC(=O)c1nnc2c3ccccc3n(COC)c2n1` (stereo not given)?
Giardia FBPA inh: -2.8%[12.9 µM]

What do the screens show for `CC(=O)C(C(C)=O)C(c1ccccc1)c1nc2ccccc2[nH]c1=O` (stereo not given)?
NS1 inh: -0.3%; LmPK inh: -1.5%; Shiga inhibitor: 5.3; CHX counter: 8.1; Giardia FBPA inh: 10.5%

How did CC1(C)NC(=O)N(CC(=O)OCc2cc(=O)n3cc(Br)ccc3n2)C1=O do in these assays?
LmPK inh: 2.9%; Shiga inhibitor: -7.3; CHX counter: 3.2; Giardia FBPA inh: 3.9%

What do the screens show for `Cc1ccc(NC(=O)CCn2nnc3ccccc32)cc1`?
NS1 inh: -2.6%; LmPK inh: 1.1%; Shiga inhibitor: 79.3*; CHX counter: 24.7*; Giardia FBPA inh: -3.2%

Results for CC1CN(CC(=O)c2ccccc2Cl)CC(C)O1 (stereo not given) ?
NS1 inh: -35.6%; LmPK inh: 0.7%; Shiga inhibitor: 7.3; CHX counter: 5.1; Giardia FBPA inh: -6.1%

What do the screens show for `O=C(N/N=C/c1cccs1)c1c[nH]c2ccccc12`?
NS1 inh: -11.1%; LmPK inh: -10.3%; Shiga inhibitor: 80.6*; CHX counter: 62.3*; Giardia FBPA inh: -0.7%

Results for O=C1N=C(N2CCCCC2)SC1=C1CCCCC1 ?
NS1 inh: -7.7%; LmPK inh: -11.6%; Shiga inhibitor: 113.9*; CHX counter: 32.9*; Giardia FBPA inh: 0.6%

What do the screens show for `COc1ccc(S(=O)(=O)N2CCC(NC(=O)c3cccnc3)CC2)cc1`?
NS1 inh: 1.2%; LmPK inh: 1.3%; Shiga inhibitor: 7.1; CHX counter: -3.2

What do the screens show for `O=C(CCCc1nc2ccccc2s1)Nc1ccccc1`?
LmPK inh: -5.4%; Shiga inhibitor: 23.9; CHX counter: 23.7; Giardia FBPA inh: -2.3%

Results for CCOC(=O)N1CCC(NC(=O)C2CCN(S(=O)(=O)c3ccc4c(c3)oc(=O)n4C)CC2)CC1 ?
LmPK inh: -3.5%; Shiga inhibitor: -3.0; CHX counter: -5.3; Giardia FBPA inh: 2.4%

Screening results: PubChem BioAssay, National Center for Advancing Translational Sciences (NCATS)
